# Screening results (PubChem)
# Tau fluor cs – Counterscreen qHTS for Inhibitors of Tau Fibril Formation, Fluorescence Polarization | 280,000 tested, 0.93% active | tau K18 P301L Alexa594 fluorescence, heparin fibrillization | Potency, µM (top dose mostly 57.7 µM), inactives show top-dose activity change, negative = decrease; note: nearly all actives have a fitted effect of over 55% in size
#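 Human tau K18 P301L (15 uM unlabeled, 0.24 uM Alexa 594-labeled) in 100 mM sodium acetate pH 7 with 20 uM heparin, 6 hr at 37 C. ThT 30 uM added, 1 hr ambient; Alexa 594 FP and total fluorescence read at 555/632 nm.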
# Tau ThT inhib – qHTS for Inhibitors of Tau Fibril Formation, Thioflavin T Binding. Microtubule-associated protein tau (Homo sapiens), P10636. recombinant tau K18 P301L (four-repeat tau fragment), heparin-induced fibrillization, ThT fluorescence. Potency, µM (top dose mostly 57.4 µM), for the others: top-dose activity, negative = inhibition, most hits filed as inhibitors. 270,000 tested, 2.1% active; note: nearly all actives have a fitted effect of over 55% in size
# Target sequence (P10636 561-689 P618L limits assumed): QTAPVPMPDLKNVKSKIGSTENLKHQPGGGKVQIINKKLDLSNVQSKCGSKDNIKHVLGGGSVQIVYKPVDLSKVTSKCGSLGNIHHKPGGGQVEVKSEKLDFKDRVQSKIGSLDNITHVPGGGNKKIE
#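 Aggregation was driven by heparin (20 uM final) acting on recombinant tau […] bearing P301L in 100 mM sodium acetate pH 7; fibrils were detected with Thioflavin T.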
# TR SRC2 fluor cs – Total Fluorescence Counterscreen for Inhibitors of the Interaction of Thyroid Hormone Receptor and Steroid Receptor Coregulator 2 | AID 1479, 2009 | Potency, µM (doses to about 106 µM), inactives show at the highest dose fluorescence change, negative = quenching | 280,000 tested, 0.29% active | TRb/SRC2 Texas Red total fluorescence interference; active = well fitted curve in either direction with a large enough effect; inconclusive = small, poorly fitted or top-dose-only effect
#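 Flags fluorescent or light-absorbing compounds by total fluorescence, S + 2P, at 555 nm excitation and 632 nm emission. Mixture: 20 nM Texas Red SRC2 peptide, 0.6 uM human TRb LBD, 1 uM T3, 5% DMSO; compound exposure 5 h at ambient temperature.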
# Tau FP inhib – qHTS for Inhibitors of Tau Fibril Formation, Fluorescence Polarization; K18 P301L tau heparin fibrillization, Alexa594 FP, 6 h; Potency, µM (titrated, usually from 57.7 µM), for the others: at the highest dose activity, negative = inhibition, actives largely listed as inhibitors; 280,000 tested, 0.39% active; AID 1468, 2008; note: nearly all actives have a fitted effect of over 55% in size
#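 Recombinant K18 P301L […], labeled with Alexa 594 at 0.24 uM over 15 uM unlabeled; heparin inducer 20 uM final; 37 C, 6 hr; FP endpoint.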
# TRb SRC2 PPI – qHTS for Inhibitors of the Interaction of Thyroid Hormone Receptor and Steroid Receptor Coregulator 2. Thyroid hormone receptor beta (Homo sapiens), P10828. TRbeta-SRC2 peptide binding, fluorescence polarization; receptor liganded with 1 µM T3. Potency, µM (top dose mostly 106 µM), without a hit: at the top dose activity change, negative = inhibition, most hits filed as inhibitors. 280,000 tested, 0.065% active. AID 1469, 2008;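 note: plate controls were bound peptide for no effect and peptide without receptor for full effect; nearly all actives have a fitted effect of over 50% in size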
# Target sequence (P10828 whole entry, looked up): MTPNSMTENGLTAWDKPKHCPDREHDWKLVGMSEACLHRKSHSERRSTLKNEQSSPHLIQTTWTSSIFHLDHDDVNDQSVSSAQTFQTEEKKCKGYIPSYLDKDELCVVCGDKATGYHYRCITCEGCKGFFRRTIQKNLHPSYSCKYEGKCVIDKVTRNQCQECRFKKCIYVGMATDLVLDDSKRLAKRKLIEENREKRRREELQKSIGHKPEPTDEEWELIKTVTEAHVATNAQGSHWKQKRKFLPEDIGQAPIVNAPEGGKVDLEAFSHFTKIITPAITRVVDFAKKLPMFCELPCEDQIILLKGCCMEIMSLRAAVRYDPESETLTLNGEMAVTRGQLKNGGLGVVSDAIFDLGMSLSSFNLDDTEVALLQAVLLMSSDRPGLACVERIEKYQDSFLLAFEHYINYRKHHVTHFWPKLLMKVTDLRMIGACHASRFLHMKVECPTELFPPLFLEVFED
#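 Polarization signal, normalized between peptide-alone and full complex controls, measured compound effects on T3-liganded human TRb LBD (0.6 uM) binding 20 nM Texas Red SRC2 peptide after 5 hr.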
# * marks the source's active call; other numbers are inactive results; ? = inconclusive; · = no result given; [ ] = dose if it differs, or a comment. Shown are actives, neighbours in structure and some others; about 3% of the full set was active somewhere. Unless noted, calls come from the whole dose curve; as a rule, active = well fitted curve in the direction sought with a large enough effect; inconclusive = small, poorly fitted or top-dose-only effect, or another doubt; inactive = no such curve, though single readings can be large; an effect the other way counts as inactive or inconclusive. Unless noted, % is set by controls: 0 for no effect and ±100 for the full control effect; potency is the fitted concentration of half-maximal effect.
SMILES,Tau fluor cs,Tau ThT inhib,TR SRC2 fluor cs,Tau FP inhib,TRb SRC2 PPI
COc1ccc(Nc2oc(COc3ccc(OC)cc3)nc2C#N)cc1,28µM*[quencher],?,0%,4%,-15%
COc1cc(/C=N/N(C)C)cc(Br)c1O,-9%,-19%,-1%,6%,-6%
O=C(Cn1c(=O)n(Cc2nc(-c3ccccc3)no2)c(=O)c2ccccc21)Nc1cccc(C(F)(F)F)c1,?,19%,0%,10µM*,-2%
COc1cccc(CC(=O)Nc2ccc3nc(Nc4cccc(C(F)(F)F)c4)cc(C)c3c2)c1,7.1µM*[quencher],?,-2%,?,5%
COc1cc(/C=C2\SC(=S)N(N(C)c3ccccc3)C2=O)ccc1O,25µM*[quencher],25µM*,21%,-4%,?
COC(=O)c1ccc(-c2ccc(/C=N/NC(=O)Cc3nnc(N)s3)o2)cc1,-16%,7.9µM*,-5%,6%,1%
Cc1c(C(=O)N2CCCCC2)oc2ccc(S(=O)(=O)N3CC(C)CC(C)C3)cc12 (stereo unspecified),?,?,0%,20µM*,4%
CN(C)c1ccc(/C=N/NC(=O)CCc2c[nH]c3ccccc23)cc1,?,8.9µM*,-2%,6%,4%
COc1cc2c(cc1OC)CN(C(=O)Nc1ccccc1)CC2,-10%,-10%,112µM*[quencher],-7%,-10%
CCc1sc(/C=C(/C#N)C(N)=S)cc1[N+](=O)[O-],?,28µM*,-14%,?,10%
C=CCS/C(N)=N\N=C\c1c(O)ccc2ccccc12,11µM*[quencher],?,-2%,9%,-3%
COc1ccc(C(=O)N/N=C/c2ccc(OC(=O)c3cccc4ccccc34)c([N+](=O)[O-])c2)cc1,?,5µM*,0%,-2%,10%
C/C(=N\NC(=O)c1ccc(C)cc1C)c1ccc2c(c1)Nc1ccccc1S2,18µM*[quencher],14µM*,1%,?,-1%
O=C(NCC(c1cccnc1)N1CCN(c2ccccc2F)CC1)OCc1ccccc1 (stereo unspecified),-9%,?,-3%,12%,-11%
CCOC(=O)c1c(/N=C/c2cccc([N+](=O)[O-])c2O)sc2c1CCC2,-27%,16µM*,-3%,-7%,-4%
COc1ccc(NC(=O)c2ncoc2-c2ccco2)cc1Cl,-22%,?,-3%,-10%,-1%
Cc1ccc(C)c2c1[nH]c1ccccc12,?,?,-3%,0%,0%
O=C(NC1CC(=O)N(c2ccc(F)cc2)C1)C(c1ccccc1)c1ccccc1 (stereo unspecified),-20%,3%,-1%,?,2%
CN1CCC(=O)N(C(CSc2ccc(Br)cc2)c2ccccc2)CC1 (stereo unspecified),·,·,0%,·,3%
CN1C(=O)/C(=C2\SC(N)=NC2=O)c2ccccc21,-25%,?,-1%,3%,-5%
CCc1ccc(NC(=O)CC2C(=O)N(c3cccc(OC)c3)C(=O)N2C2CCCC2)cc1 (stereo unspecified),-23%,-1%,-2%,-5%,-2%
COc1ccc(-c2cn3c(n2)sc2cc(C(=O)NC4CCCc5ccccc54)ccc23)cc1 (stereo unspecified),7%,10%,-12%,-7%,-3%
O=[N+]([O-])c1ccc(-n2nnnc2-c2ccccc2)c([N+](=O)[O-])c1,11µM*[quencher],14µM*,-4%,?,2%
COC(=O)C1=C(C(=O)OC)[C@@H]2N(Cc3ccccc3)c3ccccc3[C@@]23C[C@@H](C(=O)OC)N(S(=O)(=O)c2cccs2)C3=N1,-12%[11.6 µM],-7%[11.5 µM],-2%[11.2 µM],2%[11.6 µM],5%[11.2 µM]
O=C1NC(=S)S/C1=C\c1cc2ccccc2nc1N1CCCCC1,?,14µM*,-2%,7%,1%
SMILES,Tau fluor cs,Tau ThT inhib,TR SRC2 fluor cs,Tau FP inhib,TRb SRC2 PPI
CCN1C(=O)/C(=C2\C=Cc3cc(C)ccc3N2CC)OC1=S,-9%,?,1%,5%,1%
CC(C)CNC(=O)NC(=O)COc1c(F)c(F)cc(F)c1F,16µM*[quencher],?,1%,?,6%
CCOC(=O)c1cc(C)n(Cc2cccc(OC)c2OC)c1C,-19%,?,-2%,-15%,1%
Cc1ccc(CSC2=NC(C)(C)Nc3ccccc32)c(C)c1,14µM*[quencher],?,?,4%,-8%
O=C(O)CCC1CCCC1,·,·,0%,·,1%
COc1cc(-c2nnc(SCC(=O)N3CCCc4ccccc43)o2)cc(OC)c1OC,-10%,?,-1%,?,5%
COc1ccccc1NC(=O)N1c2ccccc2Sc2ccccc21,?,?,-2%,-11%,9%
CCOc1ccc(NC(=O)N2CCC(CN3CCCCCC3)CC2)cc1,-1%,?,126µM*[quencher],-14%,-29%
COc1ccc(/C=C/C(=O)c2ccccn2)cc1,-22%,20µM*,2%,-15%,-4%
COc1cccc(C(=O)Nc2c(C(=O)N3CCN(c4ccc(F)cc4)CC3)oc3ccccc23)c1,?,?,-24%,-6%,9%
COc1ccc(Nc2nnc(SC(C(=O)Nc3ccc(OC)c(Cl)c3)c3ccccc3)s2)cc1 (stereo unspecified),7.1µM*[quencher],-17%,-1%,18%,-10%
COc1ccc(-c2[nH]c(-c3cccc(OC)c3)nc2SCC(=O)NCc2ccco2)cc1,14µM*[quencher],?,-5%,?,7%
Oc1ccc(/C(Cc2ccccn2)=N\Nc2ccccc2)c(O)c1,11µM*[quencher],?,-3%,2%,0%
CCOc1ccc(/C=N/NC(=O)Cc2csc(Nc3cccc(C(F)(F)F)c3)n2)c(OCC)c1,?,-1%,-2%,?,0%
O=C(NCc1ccc(F)cc1)C1CCN(C(=O)c2ccc(-n3ccc4ccccc43)s2)CC1,-9%,-7%,0%,-14%,-11%
